Growth inhibition data for nine compounds are collected here from PubChem BioAssay (NCI).

Structures are written as SMILES. This is part of a sample that, as a whole, favours compounds with a hit. Of some 79,000 tested, about 15% had one in any assay. Unmarked numbers belong to inactive results. Activity calls are given as the source filed them. Rule as the data show it: active = growth inhibition above about 70%; inactive = the rest.

A short description of experiment [1]: NCI Yeast Anticancer Drug Screen. Data for the rad50 strain (AID 155).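 Also: 0% = growth of vehicle-only cultures of the same strain.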 Conditions: S. cerevisiae rad50 strain growth inhibition, stronger effect = higher value. In outline: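 Yeast carrying a defined DNA repair defect were exposed to test compounds, and growth was compared with vehicle-treated controls to give percent inhibition.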
A short description of experiment [2]: NCI Yeast Anticancer Drug Screen. Data for the mec2-1 strain (AID 157). To be noted: S. cerevisiae mec2-1 strain, stronger effect = higher value. In outline:
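Using mec2-1 yeast: add compound, measure growth, express inhibition versus vehicle-treated cultures.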

Experiment [3] in a line: NCI Yeast Anticancer Drug Screen. Data for the sgs1 mgt1 strain (AID 161).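 Also: 0% = growth of cultures given vehicle only.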 Conditions: S. cerevisiae sgs1 mgt1 strain, stronger effect = higher value. In outline:
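This yeast growth screen uses a strain with defined DNA-repair lesions; compound-treated growth is compared with vehicle-treated growth.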

A short description of experiment [4]: NCI Yeast Anticancer Drug Screen. Data for the cln2 rad14 strain (AID 165).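 Also: 0% = growth equal to vehicle treated cultures.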 Conditions: S. cerevisiae cln2 rad14 strain, stronger effect = higher value. In outline: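 Yeast strain cln2 rad14, bearing defects in cell cycle control and DNA repair, serves as the test system; values reflect growth inhibition compared with vehicle.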
Experiment [5] in a line: NCI Yeast Anticancer Drug Screen. Data for the bub3 strain (AID 167). Conditions: S. cerevisiae bub3 mutant strain, stronger effect = higher value. The method, boiled down: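 Compounds were applied to a genetically altered yeast strain carrying a cell-cycle control defect. Growth inhibition was scored against vehicle-treated controls.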
A short description of experiment [6]: NCI Yeast Anticancer Drug Screen. Data for the mlh1 rad18 strain (AID 175). To be noted: S. cerevisiae mlh1 rad18 strain growth inhibition, stronger effect = higher value. In outline: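 Steps: expose repair-defective yeast to compound; measure growth; express inhibition against vehicle-treated controls.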
[7] abbreviates: at 5.0 µM (retest, dose inferred, filed as 0.5).
[8] abbreviates: at 50.0 µM (retest, dose inferred, filed as 5.0).

Consider `O=C1c2ccc(O)c(O)c2C(=O)c2cccc(O)c21`, for which the growth inhibition in experiment [1] (setting [7]) is 68%; in experiment [1] (setting [8]), 72% (active); in experiment [1] (at 50.0 µM), 28.1%; in experiment [2] (setting [7]) it was 30%; in experiment [2] (setting [8]), 49%; in experiment [2] (at 50.0 µM), 3.9%. The growth inhibition in experiment [3] (setting [7]) is 83% (active); in experiment [3] (setting [8]) it was 84% (active); in experiment [3] (at 50.0 µM), 36.6%; in experiment [4] (setting [7]) it was 34%; in experiment [4] (setting [8]), 46%; in experiment [4] (at 50.0 µM), 22.7%. For the same compound, the growth inhibition is 91% (active) in experiment [5] (setting [7]); 93% (active) in experiment [5] (setting [8]); 18.4% in experiment [5] (at 50.0 µM); 83% (active) in experiment [6] (setting [7]); 88% (active) in experiment [6] (setting [8]); 26.3% in experiment [6] (at 50.0 µM).
As to `OCCC(CCN1CCOCC1)(c1ccccc1)C1(O)CCCC1` (configuration not stated), the growth inhibition in experiment [1] (setting [7]) was 3%; in experiment [1] (setting [8]), 3%; in experiment [1] (at 50.0 µM), -2.95%; in experiment [2] (setting [7]) it was 5%; in experiment [2] (setting [8]) it was 2%; in experiment [2] (at 50.0 µM), 45.3%. For the same compound, the growth inhibition in experiment [3] (setting [7]) was 8%; in experiment [3] (setting [8]), 3%; in experiment [3] (at 50.0 µM) it was 74.4% (active); in experiment [4] (setting [7]), 2%; in experiment [4] (setting [8]) it was 2%; in experiment [4] (at 50.0 µM), 71.2% (active). In addition, the growth inhibition was -3% in experiment [5] (setting [7]); -4% in experiment [5] (setting [8]); 61.4% in experiment [5] (at 50.0 µM); -2% in experiment [6] (setting [7]); -2% in experiment [6] (setting [8]); 73.8% (active) in experiment [6] (at 50.0 µM).
Take `Nc1ccc2nc(Nc3ccc(Cl)c(Cl)c3)cnc2c1`: the growth inhibition in experiment [1] (setting [7]) was -17%; in experiment [1] (setting [8]), 97% (active); in experiment [1] (at 50.0 µM), 85.7% (active); in experiment [2] (setting [7]) it was -1%; in experiment [2] (setting [8]), 97% (active); in experiment [2] (at 50.0 µM), 86.5% (active). Further, the growth inhibition in experiment [3] (setting [7]) was 7%; in experiment [3] (setting [8]), 97% (active); in experiment [3] (at 50.0 µM) it was 87.7% (active); in experiment [4] (setting [7]) it was 14%; in experiment [4] (setting [8]), 97% (active); in experiment [4] (at 50.0 µM) it was 87.2% (active). Further, the growth inhibition was 28% in experiment [5] (setting [7]); 95% (active) in experiment [5] (setting [8]); 83.8% (active) in experiment [5] (at 50.0 µM); 25% in experiment [6] (setting [7]); 87% (active) in experiment [6] (setting [8]); 80.8% (active) in experiment [6] (at 50.0 µM).
In the case of `CCOC(=O)Nc1cc2c(cc1Br)-c1ccccc1C2O` (configuration not stated), the growth inhibition is -1% in experiment [1] (setting [7]); -3% in experiment [1] (setting [8]); 10% in experiment [1] (at 50.0 µM); -3% in experiment [2] (setting [7]); 12% in experiment [2] (setting [8]); -5.6% in experiment [2] (at 50.0 µM). The growth inhibition in experiment [3] (setting [7]) is -7%; in experiment [3] (setting [8]), 1%; in experiment [3] (at 50.0 µM), 10.4%; in experiment [4] (setting [7]), -2%; in experiment [4] (setting [8]), 27%; in experiment [4] (at 50.0 µM), -2.85%. The growth inhibition in experiment [5] (setting [7]) was 68%; in experiment [5] (setting [8]), 95% (active); in experiment [5] (at 50.0 µM), 69.4%; in experiment [6] (setting [7]) it was -2%; in experiment [6] (setting [8]) it was 7%; in experiment [6] (at 50.0 µM) it was 18.7%.
Regarding `COc1ccc2c(c1)CCC1OC(c3cccnc3)OC21` (configuration not stated), the growth inhibition in experiment [1] (setting [7]) is -1%; in experiment [1] (setting [8]) it was 18%; in experiment [1] (at 50.0 µM), 65.8%; in experiment [2] (setting [7]) it was -19%; in experiment [2] (setting [8]), -4%; in experiment [2] (at 50.0 µM) it was 36.9%. Also, the growth inhibition was -3% in experiment [3] (setting [7]); 8% in experiment [3] (setting [8]); 75.8% (active) in experiment [3] (at 50.0 µM); -5% in experiment [4] (setting [7]); 11% in experiment [4] (setting [8]); 55% in experiment [4] (at 50.0 µM). For the same compound, the growth inhibition in experiment [5] (setting [7]) was 10%; in experiment [5] (setting [8]) it was 25%; in experiment [5] (at 50.0 µM), 30.6%; in experiment [6] (setting [7]) it was -10%; in experiment [6] (setting [8]), -15%; in experiment [6] (at 50.0 µM) it was 70.9% (active).
Consider `C=CCOc1ccc(/C=N/NC(N)=S)cc1`, for which the growth inhibition in experiment [1] (setting [7]) is 10%; in experiment [1] (setting [8]), 83% (active); in experiment [1] (at 50.0 µM), 88.3% (active); in experiment [2] (setting [7]), 13%; in experiment [2] (setting [8]), 81% (active); in experiment [2] (at 50.0 µM), 87.3% (active). The growth inhibition in experiment [3] (setting [7]) is 15%; in experiment [3] (setting [8]) it was 78% (active); in experiment [3] (at 50.0 µM), 44%; in experiment [4] (setting [7]) it was 6%; in experiment [4] (setting [8]) it was 87% (active); in experiment [4] (at 50.0 µM) it was 58.2%. The growth inhibition in experiment [5] (setting [7]) was 5%; in experiment [5] (setting [8]), 91% (active); in experiment [5] (at 50.0 µM), 88.1% (active); in experiment [6] (setting [7]), 10%; in experiment [6] (setting [8]), 90% (active); in experiment [6] (at 50.0 µM), 52.1%.
With `C=C1C(=O)[C@]23C[C@H]1CC[C@H]2[C@@]12CO[C@@H](O)[C@@H]1C(C)(C)[C@@H](O)C[C@@H]2OC3=O`, the growth inhibition in experiment [1] (setting [7]) is 8%; in experiment [1] (setting [8]) it was 6%; in experiment [1] (at 50.0 µM), 2.3%; in experiment [2] (setting [7]), -19%; in experiment [2] (setting [8]), 79% (active); in experiment [2] (at 50.0 µM) it was -5.25%. The growth inhibition in experiment [3] (setting [7]) is 9%; in experiment [3] (setting [8]), 27%; in experiment [3] (at 50.0 µM), 25.4%; in experiment [4] (setting [7]), -7%; in experiment [4] (setting [8]), 95% (active); in experiment [4] (at 50.0 µM) it was 67.2%. Further, the growth inhibition in experiment [5] (setting [7]) was -5%; in experiment [5] (setting [8]), 95% (active); in experiment [5] (at 50.0 µM), -0.9%; in experiment [6] (setting [7]), -1%; in experiment [6] (setting [8]), 11%; in experiment [6] (at 50.0 µM) it was 24.4%.
In the case of `CCCCCCCCCCCCCCCBr`, the growth inhibition in experiment [1] (setting [7]) is -27%; in experiment [1] (setting [8]), 4%; in experiment [1] (at 50.0 µM), 10.7%; in experiment [2] (setting [7]) it was -9%; in experiment [2] (setting [8]) it was 12%; in experiment [2] (at 50.0 µM), 49.6%. Besides, the growth inhibition was -10% in experiment [3] (setting [7]); 6% in experiment [3] (setting [8]); -9.7% in experiment [3] (at 50.0 µM); -5% in experiment [4] (setting [7]); -5% in experiment [4] (setting [8]); 85.5% (active) in experiment [4] (at 50.0 µM). For the same compound, the growth inhibition in experiment [5] (setting [7]) was 2%; in experiment [5] (setting [8]), -2%; in experiment [5] (at 50.0 µM) it was 80.7% (active); in experiment [6] (setting [7]) it was 5%; in experiment [6] (setting [8]), 18%; in experiment [6] (at 50.0 µM), 92.8% (active).
For `N#CCc1nc(Cl)cc(Cl)n1`, the growth inhibition in experiment [1] (setting [7]) is 2%; in experiment [1] (setting [8]), 29%; in experiment [1] (at 50.0 µM) it was 31.9%; in experiment [2] (setting [7]), 12%; in experiment [2] (setting [8]) it was 59%; in experiment [2] (at 50.0 µM), 81.6% (active). Further, the growth inhibition in experiment [3] (setting [7]) was 2%; in experiment [3] (setting [8]), 24%; in experiment [3] (at 50.0 µM), 19.8%; in experiment [4] (setting [7]), 4%; in experiment [4] (setting [8]), 12%; in experiment [4] (at 50.0 µM) it was 9.7%. The growth inhibition in experiment [5] (setting [7]) was -4%; in experiment [5] (setting [8]) it was 2%; in experiment [5] (at 50.0 µM), 5.05%; in experiment [6] (setting [7]) it was 3%; in experiment [6] (setting [8]), 27%; in experiment [6] (at 50.0 µM), 15.9%.
